KDM5B inh: Primary screen for KDM5B Histone Demethylases FDH-coupled qHTS; hit rate 2.6% among 220,000; Potency, µM (doses to about 57.7 µM), most hits filed as inhibitors; Lysine-specific demethylase 5B (Homo sapiens), Q9UGL1; KDM5B demethylase, FDH-coupled NADH fluorescence (FDH is formaldehyde dehydrogenase); active = well fitted inhibition curve with a large enough effect; note: nearly all actives have a fitted effect of over 70% in size
Target sequence (Q9UGL1 whole entry, looked up): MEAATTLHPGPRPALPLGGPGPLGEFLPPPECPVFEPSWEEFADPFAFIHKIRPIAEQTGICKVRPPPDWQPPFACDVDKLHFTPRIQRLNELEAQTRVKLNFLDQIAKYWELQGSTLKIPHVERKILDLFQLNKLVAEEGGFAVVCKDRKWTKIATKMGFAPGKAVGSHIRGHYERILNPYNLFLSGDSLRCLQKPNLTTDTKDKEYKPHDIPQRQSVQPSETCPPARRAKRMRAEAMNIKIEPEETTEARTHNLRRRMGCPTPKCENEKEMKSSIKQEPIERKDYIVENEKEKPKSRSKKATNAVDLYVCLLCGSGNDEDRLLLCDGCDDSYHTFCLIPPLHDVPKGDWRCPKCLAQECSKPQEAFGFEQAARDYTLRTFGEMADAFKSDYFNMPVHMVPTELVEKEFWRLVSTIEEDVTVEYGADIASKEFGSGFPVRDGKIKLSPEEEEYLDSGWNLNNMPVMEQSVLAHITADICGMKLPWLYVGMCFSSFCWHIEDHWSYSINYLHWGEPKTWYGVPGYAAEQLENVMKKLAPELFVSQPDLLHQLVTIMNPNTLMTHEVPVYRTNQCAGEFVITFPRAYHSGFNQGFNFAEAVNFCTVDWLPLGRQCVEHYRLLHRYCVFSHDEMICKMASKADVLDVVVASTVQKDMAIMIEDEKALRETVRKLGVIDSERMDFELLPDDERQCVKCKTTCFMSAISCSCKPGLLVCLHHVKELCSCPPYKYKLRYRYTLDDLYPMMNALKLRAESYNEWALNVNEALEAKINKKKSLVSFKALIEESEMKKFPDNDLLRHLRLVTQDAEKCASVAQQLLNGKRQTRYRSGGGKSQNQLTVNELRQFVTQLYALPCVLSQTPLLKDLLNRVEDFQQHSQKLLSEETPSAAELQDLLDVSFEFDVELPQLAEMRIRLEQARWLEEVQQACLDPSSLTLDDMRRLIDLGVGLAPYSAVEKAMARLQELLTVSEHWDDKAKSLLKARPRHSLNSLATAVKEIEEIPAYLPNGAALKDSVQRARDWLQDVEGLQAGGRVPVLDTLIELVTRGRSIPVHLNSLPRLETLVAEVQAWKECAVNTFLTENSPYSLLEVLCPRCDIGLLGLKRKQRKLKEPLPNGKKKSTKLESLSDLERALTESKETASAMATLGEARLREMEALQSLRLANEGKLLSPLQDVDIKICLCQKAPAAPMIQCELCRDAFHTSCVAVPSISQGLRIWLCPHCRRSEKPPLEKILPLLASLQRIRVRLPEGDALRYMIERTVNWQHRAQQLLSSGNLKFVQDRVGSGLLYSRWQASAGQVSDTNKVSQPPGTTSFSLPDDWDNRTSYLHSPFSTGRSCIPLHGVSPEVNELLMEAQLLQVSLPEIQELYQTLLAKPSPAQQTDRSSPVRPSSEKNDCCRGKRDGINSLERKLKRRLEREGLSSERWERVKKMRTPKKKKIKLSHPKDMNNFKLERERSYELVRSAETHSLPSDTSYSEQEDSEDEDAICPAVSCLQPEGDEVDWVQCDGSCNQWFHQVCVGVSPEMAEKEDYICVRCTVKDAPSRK
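Inhibition is measured as reduced NADH fluorescence generation from FDH coupling to formaldehyde release. Truncated KDM5BΔAP at 200 nM final acts on H3K4me3 peptide (12.5 µM in substrate mix) in pH 7.5 HEPES buffer with Tween-20, 30 min, room temperature.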
Hits are given with their value; . = inactive. Many of the other results were omitted from the sample, so hits are more common in it than they were.

SMILES	KDM5B inh
C=C(C)CN1CCN(Cc2ccc(C#N)cc2)CC1	.
O=C(c1cc(F)cc(Cl)c1)N1CCc2nc(-c3cccc(F)c3)[nH]c2C1	.
CC(C)c1cc(CN(C)Cc2cn[nH]c2-c2ccc(F)cc2)no1	28.2µM
Cc1cn2nc(C(=O)NCCc3ccc(S(N)(=O)=O)cc3)cc2c(N2CCCC2)n1	.
COc1ccc(-c2cc(C(=O)NCC(C)C)c3c(C4CCNC4)nn(C)c3n2)cc1 (centres undefined)	79.4µM
Cc1noc2c(-c3cccnc3NCCN3CCOCC3)cc(-c3ccccc3)nc12	35µM
C#CCNC(=O)c1ccc2nccn2c1	141µM
Nc1n[nH]c(CNc2cc(-c3ccc(F)cc3)nc3ccnn23)n1	28.2µM
Cc1ccc(CN2CCC3(CC2)COc2ccccc2C(=O)N3)cc1	.
O=C1NCCCCCN(C(=O)c2ccsc2)[C@@H]2C[C@@H](C(=O)N3CCc4ccccc4C3)C[C@H]12	.
COc1cccc(-c2cc3c(=O)n(CCNC(=O)Cc4ccc(Cl)cc4)ccn3n2)c1	.
COc1cc(NC(=O)c2nc3ccccc3nc2OC)cc(OC)c1	.
O=C(NC1CCCCNC1=O)c1cc(Cl)c2c(c1)OCCCO2 (centres undefined)	.
Cc1noc(-c2cn(C3CCN(C(=O)c4ccc(OC(F)(F)F)cc4)CC3)nn2)n1	.
S=c1[nH]nc(CCCOc2ccc(Cl)cc2Cl)n1CC1CCCO1 (centres undefined)	.
O=C(N[C@@H]1CN(Cc2ccccc2)C[C@H]1CO)c1ccnnc1	.
O=C(COc1ncnc2c(Cl)cc(Cl)cc12)Nc1cccc(Cl)c1	.
Cc1cc(NCCCNc2ccccc2)nc(-c2cccnc2)n1	.
COCc1noc([C@@H]2CN(S(=O)(=O)Cc3ccc(F)cc3)C[C@H]2C(N)=O)n1	.
COCCNC(=O)c1cn2ccnc(-c3ccc(OC)cc3)c2n1	20µM
CCOc1ccc(-c2nc(CSc3nc4c(=O)[nH]cnc4n3C)c(C)o2)cc1OC	.
CN1C(=O)c2cccn2CC1CNC(=O)c1ccco1 (centres undefined)	.
Cc1n[nH]c(=O)c2c(NC(=O)CSc3nnc(C)n3Cc3ccccc3)oc(C)c12	.
O=C1CC2CCCC(C1)N2[S+](=O)([O-])c1ccccc1	.
CC(C)(C)CC(=O)NCC(=O)N1CCN(c2ccccn2)CC1	28µM
SMILES	KDM5B inh
CCn1ccc(C(=O)N2CCC(CCOC)(NS(C)(=O)=O)CC2)n1	.
COc1cccc(C(=O)N2CCN(C(C(=O)O)c3cc(C)cc(C)c3)CC2)c1 (centres undefined)	.
CCCC(=O)N1CCC(C(=O)NCC2(c3ccc(F)cc3)CC2)CC1	.
Cc1ccc(NC(=O)C2CCCC2)cc1I	.
CCc1ccc(N2CC(c3noc(C4(c5ccccc5)CC4)n3)CC2=O)cc1 (centres undefined)	.
Cc1nn(-c2ccc3nncn3n2)c2c1C(c1c(F)cccc1F)CC(=O)N2 (centres undefined)	.
COc1ccc(CN(C)S(=O)(=O)c2ccc3c(c2)OCCCO3)cc1OC	.
COc1ccc(-c2c(NC(=O)c3cccc([N+](=O)[O-])c3)oc3c(C)cccc3c2=O)cc1OC	.
CCc1ccccc1OCCN(C)Cc1ncc[nH]1	22µM
S=C(Nc1ccccc1Cl)N(Cc1ccccc1)c1ccccc1	.
CCc1ccc(NC(=O)Cn2nc3c(cc2=O)CC(C)CC3)cc1 (centres undefined)	.
Cc1cccc(CS(=O)(=O)N2CCC(C(=O)Nc3ccc(CSc4ccccc4)cc3)CC2)c1	.
CCC(NC(=O)c1cccc(OC)c1)c1ccccc1OC(F)F (centres undefined)	.
CCC(C(=O)NC(C)C)c1ccccc1 (centres undefined)	.
Cc1[nH]c2ccccc2c1SCCNC(=O)c1cccs1	.
COc1ccc(C(NC(=O)c2cccc(OC(F)F)c2)C2CC(O)C2)cn1 (centres undefined)	.
Cc1ccc2c(c1)N1C(=O)OC[C@@H]1CCN(CC1CC1)C2	.
COCc1cc(=O)n(CC(=O)Nc2ccc(Br)cc2)c(N2CCOCC2)n1	.
CC(NC(=O)CCNC(=O)c1ccc(F)cc1Cl)c1ccc(Cl)c(Cl)c1 (centres undefined)	.
O=C1N[C@@H]2CCN(S(=O)(=O)Cc3ccccc3)[C@@H]2C(=O)N1c1ccc(F)cc1	.
O=C1CCC(C(=O)N2CCc3nc(-c4cccc(F)c4)[nH]c3C2)NC(=O)N1 (centres undefined)	22µM
Cn1cc(Cl)cc1C(=O)N[C@H](C1CCNCC1)C1CC(O)C1 (some centres undefined)	.
COc1ccc(C)cc1NC(=O)CCc1ncc(-c2ccc(C)cc2)o1	.
Cc1ccc(-c2cc3c(ccn3Cc3cccnc3)c(C3=CCOCC3)n2)cn1	35.5µM
Cc1cc(CN2CCOc3c(O)cc(-c4ccccc4C)cc3C2)on1	.
SMILES	KDM5B inh
Clc1cc(Cl)cc(OCc2cc(-c3ccco3)on2)c1	.
CCC(C)CNC(=S)NC1CC1 (centres undefined)	.
COC[C@@H]1CN(C(=O)CN2CCOCC2)C[C@H]1c1ccncc1	.
c1ccc2c(c1)cnn2CCCNc1ncncn1	.
COc1cc(OC)cc(C(=O)Nc2c(NC3CCCCC3)c3ccccc3oc2=O)c1	.
CCOc1ccccc1C(=O)NC1CCN(c2cc(-c3ccc(OC)cc3)[nH]n2)C1 (centres undefined)	12.6µM
COc1cccc(-c2ccc(C(=O)O)cc2)c1	112µM
O=C(c1cnccn1)N1CCCC(c2ccccc2)(c2ccccc2)C1	.
COc1cccc(C(=O)Nc2cccc(-c3nnc(-c4ccccc4)o3)c2)c1	.
O=C(N[C@H](Cc1ccncc1)C1CC(O)C1)c1cccn1C1CC1 (some centres undefined)	.
CCCC(=O)NCC1CC2c3ccccc3C1c1ccccc12 (centres undefined)	.
O=C(NCC1CCCCC1)c1noc(-c2ccc[nH]c2=O)n1	.
COCCn1cnc2ccc(-c3cccc(C(F)(F)F)c3)nc2c1=O	.
COCCO[C@H]1C(=O)N(C2CCN(C(=O)NC3CCCCC3)CC2)[C@H]1c1ccncc1	.
CCCCCCn1c(SCCc2ccccc2)nc2c1c(=O)[nH]c(=O)n2C	.
CCn1nc(-c2ccccc2SC)nc1N(C)C	.
Cc1nnc(-c2cc(-c3cccc(F)c3)ccn2)n1Cc1ccccc1	.
CCC(O)c1cc2n(n1)CCN(C(=O)CCc1cn3ccccc3n1)C2 (centres undefined)	11µM
CCOC(=O)N1CCN(C(=O)c2cc(N3C(=O)CCS3(=O)=O)ccc2Cl)CC1	.
Cc1ccccc1CN(C)CC(=O)NC(=O)NCC(F)(F)F	.
NC(=O)[C@H](CCC(=O)O)NC(=O)C1=C[C@@H](NC(=O)CC2(CC(=O)O)CCCC2)[C@@H](O)[C@H](O)C1	.
Cc1noc(C)c1-c1cc2c(cc(-c3ccccc3)n2C)c(-c2cnn(C)c2)n1	35.5µM
Cc1nc2cc(NC(=O)COc3ccc(Br)cc3)ccc2o1	.
COCCNC(=O)[C@H]1C[C@H](Oc2ccccc2)CN1C(=O)c1cccc(OC)c1	.
CC(C)N1C(=O)C(NC(=O)C(=O)NCCc2c[nH]c3ccc(Cl)cc23)c2ccccc21 (centres undefined)	.
CC(C)CC(=O)NCC(=O)N1CCN(c2ccccn2)CC1	25µM
COc1ccc(C)cc1NC(=O)C1CC(=O)N(c2n[nH]c3ccccc23)C1 (centres undefined)	.
CCCc1noc(C(C)N2CCC(c3nc4cc(Cl)ccc4o3)CC2)n1 (centres undefined)	.
CCc1noc(-c2ccn3c(CNC(=O)CCC4CCCC4)nnc3c2)n1	4.47µM
CNC(=O)c1cccc(NC(=O)Cc2nc(-c3ccccc3)oc2C)c1	.

Assay outcomes from PubChem.
